Assay results as given in publication PMC5700166.
Numbering of substitutions follows the chain as printed.

Legend:
Assay in all cases: protein-binding microarray (PBM); PBM: ~300 nM protein, 6 mM HEPES pH 7.8, 80 mM KCl, 0.5 mM EDTA, 0.5 mM EGTA, 6% glycerol, 35 ng/ul poly-dIdC, 1% milk, 1 h, room temperature; Ap Aiptasia and Nv Nematostella (sea anemones) / Co Capsaspora / Aq Amphimedon (sponge) / Dm Drosophila / Hu human; RHD is the Rel homology domain; high values mean tight binding
Conditions in all cases: dsDNA, one strand shown
GST-Ap-NF-kB RHD = target: T1, GST-Ap-NF-kB RHD (Exaiptasia pallida (Aiptasia), UniProt A0A913YAJ5 2-422)
T1 sequence: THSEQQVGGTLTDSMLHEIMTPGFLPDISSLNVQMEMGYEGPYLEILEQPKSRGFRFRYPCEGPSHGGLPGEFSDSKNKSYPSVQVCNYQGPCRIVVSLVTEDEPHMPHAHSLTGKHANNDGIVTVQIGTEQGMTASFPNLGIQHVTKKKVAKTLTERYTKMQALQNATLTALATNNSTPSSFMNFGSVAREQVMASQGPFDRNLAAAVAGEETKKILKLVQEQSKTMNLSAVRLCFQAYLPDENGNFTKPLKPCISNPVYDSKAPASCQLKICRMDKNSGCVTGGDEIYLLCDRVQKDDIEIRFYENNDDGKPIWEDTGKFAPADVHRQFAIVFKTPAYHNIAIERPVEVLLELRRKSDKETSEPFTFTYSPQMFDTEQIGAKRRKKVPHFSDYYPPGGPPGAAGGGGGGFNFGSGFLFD

[1] = target: T2, GST-Nv-NF-kB (Cys allele) (Nematostella vectensis, UniProt E5G601 2-411)
T2 sequence: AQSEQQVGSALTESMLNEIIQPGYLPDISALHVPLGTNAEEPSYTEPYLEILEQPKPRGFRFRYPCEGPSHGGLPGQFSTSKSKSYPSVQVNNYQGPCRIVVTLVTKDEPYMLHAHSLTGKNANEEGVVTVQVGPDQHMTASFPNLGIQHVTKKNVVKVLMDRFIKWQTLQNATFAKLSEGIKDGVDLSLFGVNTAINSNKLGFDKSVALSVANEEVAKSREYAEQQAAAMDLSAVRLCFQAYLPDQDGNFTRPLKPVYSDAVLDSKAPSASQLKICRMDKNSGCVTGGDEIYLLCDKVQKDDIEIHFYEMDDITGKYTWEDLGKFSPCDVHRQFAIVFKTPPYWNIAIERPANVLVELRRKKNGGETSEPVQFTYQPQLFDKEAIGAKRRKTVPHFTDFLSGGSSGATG

[2] = target: T3, GST-Nv-NF-kB (Ser allele) (Nematostella vectensis, UniProt A7UNT2 2-411)
T3 sequence: T2 sequence with Q21R, C66S, S207N, E215Q, V217A, E225K, A268E, D399E

GST-Co-NF-kB = target: T4, GST-Co-NF-kB (Capsaspora owczarzaki, UniProt F1ARL5 200-546)
T4 sequence: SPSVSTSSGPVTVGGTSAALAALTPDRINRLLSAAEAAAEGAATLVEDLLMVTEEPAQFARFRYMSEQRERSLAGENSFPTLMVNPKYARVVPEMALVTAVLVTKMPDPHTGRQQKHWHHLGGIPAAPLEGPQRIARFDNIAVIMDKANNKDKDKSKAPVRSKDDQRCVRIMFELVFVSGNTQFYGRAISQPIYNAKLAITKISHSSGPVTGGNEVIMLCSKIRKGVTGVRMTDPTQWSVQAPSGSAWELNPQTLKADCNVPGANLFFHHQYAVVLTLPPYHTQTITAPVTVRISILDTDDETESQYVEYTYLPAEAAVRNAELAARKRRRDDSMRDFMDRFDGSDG

GST-Dm-Relish = target: T5, GST-Dm-Relish (Drosophila melanogaster, UniProt Q94527 99-473)
T5 sequence: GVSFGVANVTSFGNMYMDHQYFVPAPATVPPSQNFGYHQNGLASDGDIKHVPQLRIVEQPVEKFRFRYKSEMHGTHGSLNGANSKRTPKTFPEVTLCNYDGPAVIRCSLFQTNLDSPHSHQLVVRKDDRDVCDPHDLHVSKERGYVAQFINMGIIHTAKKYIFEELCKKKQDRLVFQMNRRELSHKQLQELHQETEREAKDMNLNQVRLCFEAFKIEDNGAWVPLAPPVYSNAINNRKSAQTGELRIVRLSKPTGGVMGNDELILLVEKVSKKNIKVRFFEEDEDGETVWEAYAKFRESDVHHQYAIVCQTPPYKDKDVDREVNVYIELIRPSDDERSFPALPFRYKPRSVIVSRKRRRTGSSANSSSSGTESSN

GST-Aq-NF-kB = target: T6, GST-Aq-NF-kB (Amphimedon queenslandica, UniProt A9Y5G7 2-389)
T6 sequence: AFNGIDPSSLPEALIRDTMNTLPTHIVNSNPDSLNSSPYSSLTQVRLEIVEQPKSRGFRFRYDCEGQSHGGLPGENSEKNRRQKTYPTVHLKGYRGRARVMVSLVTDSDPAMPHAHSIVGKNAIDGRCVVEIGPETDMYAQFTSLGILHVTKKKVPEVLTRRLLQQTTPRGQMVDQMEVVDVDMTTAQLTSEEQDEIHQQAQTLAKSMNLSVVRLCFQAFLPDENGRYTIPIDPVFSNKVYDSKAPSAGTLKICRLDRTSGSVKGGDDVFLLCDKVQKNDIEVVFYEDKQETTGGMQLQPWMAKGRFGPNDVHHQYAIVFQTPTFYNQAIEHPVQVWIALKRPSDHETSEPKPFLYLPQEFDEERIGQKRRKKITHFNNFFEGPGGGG

GST-Hu-p50 = GST-Hu-p50 (Homo sapiens, UniProt P19838 7-356)
Chain of GST-Hu-p50 (P19838 7-356): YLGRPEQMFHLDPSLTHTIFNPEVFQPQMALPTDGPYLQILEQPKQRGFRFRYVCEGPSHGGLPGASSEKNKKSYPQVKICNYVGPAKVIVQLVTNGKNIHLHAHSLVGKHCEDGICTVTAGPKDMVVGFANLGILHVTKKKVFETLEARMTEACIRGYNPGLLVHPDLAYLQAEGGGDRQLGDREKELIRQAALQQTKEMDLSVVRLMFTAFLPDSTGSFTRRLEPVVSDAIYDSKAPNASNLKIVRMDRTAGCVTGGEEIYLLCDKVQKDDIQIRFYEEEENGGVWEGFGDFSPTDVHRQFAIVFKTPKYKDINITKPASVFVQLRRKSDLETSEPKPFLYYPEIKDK

Row | Sequence | binding signal (GST-Ap-NF-kB RHD) [z-score] | binding signal [1] [z-score] | binding signal [2] [z-score] | binding signal (GST-Co-NF-kB) [z-score] | binding signal (GST-Dm-Relish) [z-score] | binding signal (GST-Aq-NF-kB) [z-score] | binding signal (GST-Hu-p50) [z-score]
1 | CCGATTAACATCAGGGGGGAATATGATGTTAATCGGGTCTTGATTCGCTTGACGCTGCTG | 7.1 | 6.54 | 7.41 | 10.2 | 5.21 | 6.44 | 6.79
2 | CCGATTAACATCAAAATTCCCGCTGATGTTAATCGGGTCTTGATTCGCTTGACGCTGCTG | 4.49 | 5.99 | 5.62 | 5.23 | 5.76 | 5.51 | 4.41
3 | CCGATTAACATCAGGACTTTCCCTGATGTTAATCGGGTCTTGATTCGCTTGACGCTGCTG | 6.5 | 10.2 | 6.68 | 1.87 | 7.98 | 10.5 | 5.32
4 | CCGATTAACATCAAACACCCCCTTGATGTTAATCGGGTCTTGATTCGCTTGACGCTGCTG | 4.95 | 5.25 | 5.61 | 3.04 | 5.63 | 6.03 | 5.5
5 | CCGATTAACATCAAATTTCCCGTTGATGTTAATCGGGTCTTGATTCGCTTGACGCTGCTG | 3.33 | 5.71 | 5.5 | 4.13 | 3.24 | 5.53 | 4.24
6 | CCGATTAACATCAAAATACTCCCTGATGTTAATCGGGTCTTGATTCGCTTGACGCTGCTG | 5.1 | 4.6 | 4.49 | 2.79 | 1.83 | 4.2 | 3.64
7 | CCGATTAACATCAAAATACCCCCTGATGTTAATCGGGTCTTGATTCGCTTGACGCTGCTG | 9.02 | 7.56 | 8.62 | 7.21 | 7.72 | 7.21 | 6.58
8 | CCGATTAACATCAAGGGAAATTCTGATGTTAATCGGGTCTTGATTCGCTTGACGCTGCTG | 5.74 | 8.12 | 7.46 | 4.57 | 3.68 | 6.88 | 5.4
9 | CCGATTAACATCACTTTTCCCCCTGATGTTAATCGGGTCTTGATTCGCTTGACGCTGCTG | 6.53 | 7.4 | 8.95 | 10.8 | 3.73 | 5.27 | 6.51
10 | CCGATTAACATCAGGTTTCCCCATGATGTTAATCGGGTCTTGATTCGCTTGACGCTGCTG | 6.59 | 7.14 | 8.78 | 7.88 | 4.69 | 5.35 | 5.34
11 | CCGATTAACATCAGGGGAACTACTGATGTTAATCGGGTCTTGATTCGCTTGACGCTGCTG | 6.92 | 6.99 | 7.41 | 5.65 | 9.35 | 6.91 | 5.5
12 | CCGATTAACATCAAGGGAATTTCTGATGTTAATCGGGTCTTGATTCGCTTGACGCTGCTG | 6.34 | 8.61 | 8.46 | 4.25 | 5.45 | 7.24 | 5.75
13 | CCGATTAACATCAGTACTCCCCATGATGTTAATCGGGTCTTGATTCGCTTGACGCTGCTG | 3.64 | 2.81 | 2.45 | 2.88 | 4.81 | 2.35 | 2.2
14 | CCGATTAACATCACAAAATTCCCTGATGTTAATCGGGTCTTGATTCGCTTGACGCTGCTG | 5.93 | 8.61 | 8.58 | 5.01 | 6.16 | 6.82 | 6.04
15 | CCGATTAACATCAGAATTCCCCATGATGTTAATCGGGTCTTGATTCGCTTGACGCTGCTG | 8.83 | 10.3 | 9.9 | 7.04 | 6.72 | 6.99 | 6.62
16 | CCGATTAACATCAGGGGGGATAATGATGTTAATCGGGTCTTGATTCGCTTGACGCTGCTG | 5.8 | 4.93 | 5.26 | 7.17 | 4.67 | 4.72 | 5.14
17 | CCGATTAACATCATAATCCCCCATGATGTTAATCGGGTCTTGATTCGCTTGACGCTGCTG | 7.75 | 6.81 | 7.45 | 6.17 | 5.67 | 5.96 | 6.67
18 | CCGATTAACATCAGGGGTTTTTATGATGTTAATCGGGTCTTGATTCGCTTGACGCTGCTG | 8.01 | 8.52 | 7.26 | 2.38 | 8.58 | 7.14 | 7.21
19 | CCGATTAACATCAGGGGGAAAAATGATGTTAATCGGGTCTTGATTCGCTTGACGCTGCTG | 6.66 | 7.33 | 9.96 | 11.6 | 4.64 | 5.88 | 7.07
